In all, about 3,200 compounds went through this assay and about 75 (2%) showed an effect of 50% or more. Many of the other results were omitted from the sample, so strong results are more common in it than they were.
What follows are compounds tested on T1, S. aureus MSSA476. Details: relative growth, OD600, TSB; 25 µM; inhibitor.
T1 construct: MSSA476
Parameters: species or system S. aureus MSSA476 (TSB) or V. cholerae SAD30 (LB); 384-well bacterial growth screen at 25 uM, OD600 relative to DMSO control
With `O=C1C=CC(=O)N1c1cc(C(F)(F)F)ccc1Cl` [10-G09, 1-[2-chloro-5-(trifluoromethyl)phenyl]-2,5-dihydro-1H-pyrrole-2,5-dione] the “% of control remaining” value was 133.75%.
For `CC(Cl)C(=O)N1CCNC(=O)C1Cc1nc2ccccc2o1` (stereo not drawn) [6-P03, 3-[(1,3-benzoxazol-2-yl)methyl]-4-(2-chloropropanoyl)piperazin-2-one], the “% of control remaining” value was 97.3171%.
For `O=C(CCl)c1cn(-c2ccc(F)cc2)nn1` [10-F05], the “% of control remaining” value was 0%.
For `NS(=O)(=O)c1ccc(CNC(=O)CCl)cc1` [4-P12, 2-chloro-N-[(4-sulfamoylphenyl)methyl]acetamide], the “% of control remaining” value was 97.1891%.
`C=CC(=O)N1CCC(C(=O)NCc2ncnn2CC)CC1` [3-P03, N-[(1-ethyl-1H-1,2,4-triazol-5-yl)methyl]-1-(prop-2-enoyl)piperidine-4-carboxamide] was tested, and the “% of control remaining” value was 135.829%.
In the case of `CSc1ccc(C=C(C#N)C(=O)Nc2cccc(Cl)c2C)cc1` [8-N11, N-(3-chloro-2-methylphenyl)-2-cyano-3-[4-(methylsulfanyl)phenyl]prop-2-enamide], the “% of control remaining” value is reported as 130.788%.
`Cc1cc(C(=O)CCl)c(C)n1-c1ccc(S(N)(=O)=O)cc1` [10-N14, 4-[3-(2-chloroacetyl)-2,5-dimethyl-1H-pyrrol-1-yl]benzene-1-sulfonamide] was tested, and the “% of control remaining” value was 121.875%.
For `O=C(CCl)c1c(-c2ccccc2)[nH]c2ccccc12` [10-E05, 2-chloro-1-(2-phenyl-1H-indol-3-yl)ethan-1-one], the “% of control remaining” value was 159.063%.
With `CC(=O)N1CCc2cc(C(=O)C(C)Cl)ccc21` (stereo not shown) [10-L22, 1-(1-acetyl-2,3-dihydro-1H-indol-5-yl)-2-chloropropan-1-one] the “% of control remaining” value was 124.375%.
`C=CC(=O)NC(C)c1cnc(C(F)(F)F)s1` (stereo not shown) [2-A05, N-{1-[2-(trifluoromethyl)-1,3-thiazol-5-yl]ethyl}prop-2-enamide] was tested, and the “% of control remaining” value was 119.06%.
In the case of `O=C(CCl)c1ccc2[nH]c(=O)[nH]c2c1` [10-I14, 5-(2-chloroacetyl)-2,3-dihydro-1H-1,3-benzodiazol-2-one], the “% of control remaining” value is reported as 100.313%.
With `CS(=O)(=O)N1CCCc2cc(C(=O)CCl)ccc21` [10-H19, 2-chloro-1-(1-methanesulfonyl-1,2,3,4-tetrahydroquinolin-6-yl)ethan-1-one] the “% of control remaining” value was 1.5625%.
For `C=CC(=O)Nc1cc(NC(=O)c2ccc([N+](=O)[O-])o2)ccc1F` [3-J04, N-[4-fluoro-3-(prop-2-enamido)phenyl]-5-nitrofuran-2-carboxamide], the “% of control remaining” value was -4.528%.
`CC1CSc2ccc(Cl)cc2N(C(=O)CCl)C1` (stereo not shown) [5-J05, 2-chloro-1-(7-chloro-3-methyl-2,3,4,5-tetrahydro-1,5-benzothiazepin-5-yl)ethan-1-one] was tested, and the “% of control remaining” value was 95.4463%.
For `CCN(CC(=O)NC1CCS(=O)(=O)C1)C(=O)CCl` (stereo not drawn) [4-I19, 2-chloro-N-{[(1,1-dioxo-1lambda6-thiolan-3-yl)carbamoyl]methyl}-N-ethylacetamide], the “% of control remaining” value was 127.68%.
With `CCOc1ccccc1NC(=O)C(C)Cl` (stereo not shown) [6-M10, 2-chloro-N-(2-ethoxyphenyl)propanamide] the “% of control remaining” value was 106.195%.
In the case of `CS(=O)(=O)N1CCc2cc(C(=O)CCl)ccc21` [10-B19, 2-chloro-1-(1-methanesulfonyl-2,3-dihydro-1H-indol-5-yl)ethan-1-one], the “% of control remaining” value is reported as 0.3125%.
`O=C(CCl)Nc1ccc(Oc2ccccc2)cc1` [4-J09, 2-chloro-N-(4-phenoxyphenyl)acetamide] was tested, and the “% of control remaining” value was 73.5588%.
`Cc1cc(C)n(CCCNC(=O)C(C)Cl)n1` (stereo not shown) [7-O19, 2-chloro-N-[3-(3,5-dimethyl-1H-pyrazol-1-yl)propyl]propanamide] was tested, and the “% of control remaining” value was 98.2732%.
`CCOC(=O)c1[nH]c(C)c(C(=O)CCl)c1C` [10-A10, ethyl 4-(2-chloroacetyl)-3,5-dimethyl-1H-pyrrole-2-carboxylate] was tested, and the “% of control remaining” value was 136.563%.
`CC(NC(=O)C(C#N)=Cc1ccccc1F)c1ccccc1` (stereo not shown) [8-P16, 2-cyano-3-(2-fluorophenyl)-N-(1-phenylethyl)prop-2-enamide] was tested, and the “% of control remaining” value was 79.0041%.
With `Cc1cc(C(=O)CCl)c(C)n1C(C)c1ccccc1` (stereo not shown) [10-P17, 2-chloro-1-[2,5-dimethyl-1-(1-phenylethyl)-1H-pyrrol-3-yl]ethan-1-one] the “% of control remaining” value was 101.563%.
With `C=CC(=O)NC(Cc1ccccc1)c1ccccn1` (stereo not shown) [2-K14, N-[2-phenyl-1-(pyridin-2-yl)ethyl]prop-2-enamide] the “% of control remaining” value was 109.312%.
`Cc1c(C#N)c(NC(=O)CCl)n(Cc2cccs2)c1C` [4-C04, 2-chloro-N-{3-cyano-4,5-dimethyl-1-[(thiophen-2-yl)methyl]-1H-pyrrol-2-yl}acetamide] was tested, and the “% of control remaining” value was 108.623%.
With `CC(Cl)C(=O)NC(c1ccc(F)cc1)c1cnn(C)c1` (stereo not shown) [7-C19, 2-chloro-N-[(4-fluorophenyl)(1-methyl-1H-pyrazol-4-yl)methyl]propanamide] the “% of control remaining” value was 93.2496%.
`Cc1cc(C(=O)CCl)c(C)n1CCc1ccc(F)cc1` [10-G14, 2-chloro-1-{1-[2-(4-fluorophenyl)ethyl]-2,5-dimethyl-1H-pyrrol-3-yl}ethan-1-one] was tested, and the “% of control remaining” value was 123.75%.
In the case of `Cc1cc(C(=O)CCl)c(C)n1-c1ccc(C(C)C)cc1` [10-J12, 2-chloro-1-{2,5-dimethyl-1-[4-(propan-2-yl)phenyl]-1H-pyrrol-3-yl}ethan-1-one], the “% of control remaining” value is reported as 5.3125%.
`CCCCNC(=O)C(C#N)=Cc1c(Cl)cccc1Cl` [9-J11, N-butyl-2-cyano-3-(2,6-dichlorophenyl)prop-2-enamide] was tested, and the “% of control remaining” value was 79.4007%.
For `CC(NC(=O)CCl)C(=O)Nc1ccc(Cl)cc1` (stereo not shown) [5-G11, 2-(2-chloroacetamido)-N-(4-chlorophenyl)propanamide], the “% of control remaining” value was 83.4244%.
For `Cc1cccc(-n2cc(C(=O)CCl)nn2)c1` [10-L07], the “% of control remaining” value was 0%.
With `Cc1ccc(C=C(C#N)C(=O)NCc2ccco2)o1` [8-P19, 2-cyano-N-[(furan-2-yl)methyl]-3-(5-methylfuran-2-yl)prop-2-enamide] the “% of control remaining” value was 89.6266%.

Source: PMC11995724, “Antibiotic target discovery by integrated phenotypic and activity-based profiling of electrophilic fragments” (Cell chemical biology, 2025)
